Measurements: PubChem BioAssay (NCATS)
Inconclusive results are not listed. A number with no mark means an inactive call. Activity calls are given as the source filed them. The call rests on the fitted dose curve; in most records, active means well fitted activation curve with a large enough effect; inconclusive means small, poorly fitted or top-dose-only effect, or effect the other way; inactive means flat fitted curve, though single readings scatter.

Experiment: Cellular Toxicity (caspase-3) NIH 3T3 (AID 666);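 further: caspase signal read after 16 h compound exposure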;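 on caspase-3 activation: 0% = DMSO basal and 100% = 100 µM tamoxifen stimulation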
Details: NIH 3T3 caspase-3 activation, apoptosis/toxicity; series mostly up to 92.2 µM; caspase-3 activation: at the top concentration
Excerpt: NIH Chemical Genomics Center [NCGC]
NIH Molecular Libraries Screening Centers Network [MLSCN]
National Institutes of Environmental Health Sciences [NIEHS]
National Toxicology Program [NTP]
We have developed a 1536-well cell-based assay for quantitative high throughput screening (qHTS) against a number of cell lines to determine in vitro caspase 3/7 of small molecules. This particular assay uses the NIH 3T3 cell line which is derived from mouse fibroblasts.
NCGC Assay Protocol Summary:
The Caspase-Glo 3/7 assay (Promega) is a homogeneous method to measure caspase-3 and caspase-7 activities in cultured cells. The quantitation of caspase 3/7 activity is based on the cleavage of a peptide-aminoluciferin substrate. After caspase cleaves the substrate the free aminoluciferin is liberated and serves as the substrate of luciferase, which generates the light. The luminescent signal is proportional to amount of caspase 3/7 activity present.
Using the Caspase-Glo 3/7 assay, the amount of caspase 3/7 activity was measured in the NIH 3T3 cell line with complete culture medium following compound treatment for 16 hours. The assay was performed in opaque white 1536-well plates. In the screen, tamoxifen and doxorubicin were used as positive controls. Library compounds were measured for their ability to cause the activation of caspase 3/7 in the cell line, as reflected by an increase in luminescence signal, in a concentration-dependent manner. Data were normalized to the controls for basal activity (DMSO only) and 100% stimulation (100 uM tamoxifen). AC50 values were determined from concentration-response data modeled with the standard Hill equation.
qHTS protocol for caspase 3/7 assay in NIH 3T3 cells
[Step] [Parameter] [Value] [Description]
1. Reagent; 5 uL; 1000 NIH 3T3 cells/well
2. Time; 5 hr; 37 °C incubation
4. Controls; 23 nL; Tamoxifen 0.23 uM to 100 uM & Doxorubicin 7.0 pM to 100 uM
5. Time; 16 hr; 37 °C incubation
6. Reagent; 5 uL; Caspase-Glo 3/7 reagent
7. Time; 20 min; Room Temperature
8. Detection; Luminescence; Viewlux plate reader
Keywords: caspase 3/7, apoptosis, NIH 3T3 cell line, luminescence, NTPHTS, NTPHTS_NCGC, NIEHS, EPA, DSSTox, MLSMR, MLSCN, NIH Roadmap, qHTS, NCGC
Potency means the concentration at half of the fitted maximal effect.

Structure (SMILES) | caspase-3 activation | Potency
C[C@]12C=CC(=O)C=C1CC[C@@H]1[C@@H]2C(=O)C[C@@]2(C)[C@H]1CC[C@]2(O)C(=O)CO | -0.715% | 
O=C(O)c1cc(=O)[nH]c(=O)[nH]1 | -2.3% | 
N=C(N)c1ccc(OCCCCCOc2ccc(C(=N)N)cc2)cc1 | -2.2% | 
NNC(=O)c1ccncc1 | -2.1% | 
COc1ccc2cc3[n+](cc2c1OC)CCc1cc2c(cc1-3)OCO2 | -10.2% | 
Cc1cc(NS(=O)(=O)c2ccc(N)cc2)no1 | 0.333% | 
NC(N)=NC(N)=NCCc1ccccc1 | -4.87% | 
Cc1noc(NS(=O)(=O)c2ccc(N)cc2)c1C | -2.58% | 
Cc1nnc(NS(=O)(=O)c2ccc(N)cc2)s1 | -3.86% | 
O=C(N[C@H](CO)[C@H](O)c1ccc([N+](=O)[O-])cc1)C(Cl)Cl | -3.48% | 
CC[C@H](C)C(=O)O[C@H]1C[C@@H](C)C=C2C=C[C@H](C)[C@H](CC[C@@H]3C[C@@H](O)CC(=O)O3)[C@H]21 | 7.71% | 
Cc1ncc([N+](=O)[O-])n1CCO | -0.725% | 
CN(C)c1ccc(C(=C2C=CC(=[N+](C)C)C=C2)c2ccc(N(C)C)cc2)cc1 |  | 31.6 µM (active)
Cc1ccnc2c1NC(=O)c1cccnc1N2C1CC1 | 2.1% | 
CC(=O)[C@H]1CC[C@H]2[C@@H]3CCC4=CC(=O)CC[C@]4(C)[C@H]3CC[C@]12C |  | inactive
CC1=NN(c2ccccc2)C(=O)C1 | -0.0813% | 
CCc1cc(C(N)=S)ccn1 | -16.1% | 
